Experimental findings from PubChem BioAssay AID720650 (Broad Institute, 2013) are described below.

Active and inactive are the calls of the source. The rule behind the calls is not given here.

A short description of the assay: Biochemical counterscreen for C difficile toxins, absence of UDPG, inhibitor dose response (AID 720650). The following applies: series mostly up to 19.5 µM.
Take `c1ccc(Cc2nnc3n2N=C(c2ccccc2)CS3)cc1`: the AC50 entry is “inactive”.

Turning to `CCOC(=O)c1nnn(-c2nonc2N)c1-c1ccc(F)cc1`, the AC50 entry was “inactive”.

`O=C(C[C@H]1C[C@@H]2c3cc(NC(=O)c4ccc5c(c4)OCO5)ccc3O[C@@H]2[C@@H](CO)O1)NCc1cccc(F)c1`: the AC50 entry was “inactive”.

Regarding `C=CCNS(=O)(=O)c1nc(C)c(Cl)c(C)c1C#N`, the AC50 entry was “inactive”.

`CCOCC(=O)Nc1cc(Cl)ccc1C`: the AC50 entry was “inactive”.

As for `COc1cc2oc3ccc(C#Cc4ccccn4)cc3c(=O)c2cc1OC`, the AC50 result was “inactive”.

For `O=C(CC(c1ccccc1)c1ccccc1)Nc1ccc(O)cc1`, the AC50 was 13.4 µM (active).

Take `Oc1ccc(/C=N/n2cc(-c3ccccc3)[nH]c2=S)cc1`: the AC50 was 6.42 µM (active).

As to `COc1cccc(/C=C/c2onc(C)c2S(=O)(=O)N2CCC(C(=O)NC3CCCCCC3)CC2)c1`, the AC50 result was “inactive”.

As for `CCn1c(=S)[nH]c2c(=O)n(C)c(=O)n(C)c21`, the AC50 is 13.2 µM (active).

For `COc1cc(/C=C/C(=O)OCC(=O)NCc2ccco2)ccc1O`, the AC50 result was “inactive”.

For `CC(=O)N(c1ccccc1C)S(=O)(=O)c1ccc(Cl)cc1`, the AC50 result was “inactive”.

As for `Cc1cc(C(=O)N2CCN(Cc3ccccc3)CC2)ccc1[N+](=O)[O-]`, the AC50 entry is “inactive”.

`CCOC(=O)C(=O)NNc1ccc(Cl)cc1`: the AC50 was 0.594 µM (active).

As to `CC(C)CC(=O)N1CCN(Cc2ccc(Br)cc2)CC1`, the AC50 result was “inactive”.

As to `Cc1onc(-c2c(F)cccc2Cl)c1C(=O)Nc1nnc(C(F)(F)F)s1`, the AC50 entry is “inactive”.

On to `C[C@H]1CN([C@@H](C)CO)S(=O)(=O)c2ccc(-c3ccncc3)cc2O[C@@H]1CN(C)Cc1ccc(Oc2ccccc2)cc1`, for which the AC50 result is “inactive”.
